Experimental data published in PubChem BioAssay (NCI).
“And” between values parts separate entries of the source, which are not always exact repeats. Equal entries are not always repeated. The panel holds about 83,000 compounds, 20% with a hit somewhere; the sample as a whole holds those more often.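 Note: values are percent growth. 100 is the growth of untreated cells, values between 100 and 0 indicate rising inhibition; between -100 and 0 indicates cell death.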 The source made the active and inactive calls. How the source made its calls: active means growth percent below 10; inactive means the rest.

Experiments:
Assay in all cases: NCI-60 one-dose screen, 48 h (100 = growth as untreated, 0 = no growth, -100 = all killed)
Conditions in all cases: 10 µM unless noted
HCT-15 colon = test system: HCT-15 colon
HT29 colon = test system: HT29 colon
SNB-75 CNS = test system: SNB-75 CNS
SNB-19 CNS = test system: SNB-19 CNS
U251 CNS = test system: U251 CNS
PC-3 prostate = test system: PC-3 prostate
SK-MEL-5 melanoma = test system: SK-MEL-5 melanoma
UACC-62 melanoma = test system: UACC-62 melanoma
LOX IMVI melanoma = test system: LOX IMVI melanoma
SK-MEL-28 melanoma = test system: SK-MEL-28 melanoma
SK-MEL-2 melanoma = test system: SK-MEL-2 melanoma
EKVX NSCLC = test system: EKVX NSCLC
SN12C renal = test system: SN12C renal
UO-31 renal = test system: UO-31 renal
TK-10 renal = test system: TK-10 renal
ACHN renal = test system: ACHN renal
A498 renal = test system: A498 renal
CCRF-CEM leukemia = test system: CCRF-CEM leukemia
MOLT-4 leukemia = test system: MOLT-4 leukemia
CAKI-1 renal = test system: CAKI-1 renal

In the case of COc1cc(-c2nccc3cc4c(cc23)OCO4)cc(OC)c1OC, the growth (HCT-15 colon) is reported as 22.1% (inactive) and 27.9% (inactive), the growth (HT29 colon) is reported as 1.74% (active) and 5.6% (active) and the growth (SNB-75 CNS) is reported as 10.8% (inactive) and -9.99% (active). The growth (SNB-19 CNS) was 38.3% (inactive) and 38.8% (inactive), the growth (U251 CNS) was 40.6% (inactive) and 24.1% (inactive) and the growth (PC-3 prostate) was 29.5% (inactive). For the same compound, the growth (SK-MEL-5 melanoma) was 6.67% (active), the growth (UACC-62 melanoma) was 34.2% (inactive) and 28.3% (inactive) and the growth (LOX IMVI melanoma) was 32.2% (inactive) and 29.6% (inactive). For the same compound, the growth (SK-MEL-28 melanoma) was 57.5% (inactive) and 39.8% (inactive), the growth (SK-MEL-2 melanoma) was 9.15% (active) and the growth (EKVX NSCLC) was 68.4% (inactive) and 63.5% (inactive). For the same compound, the growth (SN12C renal) was 39% (inactive) and 47.3% (inactive), the growth (UO-31 renal) was 50.8% (inactive) and 44.4% (inactive) and the growth (TK-10 renal) was 44.9% (inactive) and 28.9% (inactive). For the same compound, the growth (ACHN renal) was 36.2% (inactive) and 40.2% (inactive), the growth (A498 renal) was 41.3% (inactive) and 20.1% (inactive) and the growth (CCRF-CEM leukemia) was 34.2% (inactive) and 34.4% (inactive). The growth (MOLT-4 leukemia) was 39.4% (inactive) and 17.7% (inactive).

With CCC(=O)C(CC)c1cccc(OC)c1 (stereo unspecified) the growth (HCT-15 colon) was 103% (inactive), the growth (HT29 colon) was 103% (inactive) and the growth (SNB-75 CNS) was 76.7% (inactive). For the same compound, the growth (SNB-19 CNS) was 111% (inactive), the growth (U251 CNS) was 99.4% (inactive) and the growth (PC-3 prostate) was 98.8% (inactive). For the same compound, the growth (SK-MEL-5 melanoma) was 101% (inactive), the growth (UACC-62 melanoma) was 108% (inactive) and the growth (LOX IMVI melanoma) was 100% (inactive). For the same compound, the growth (SK-MEL-28 melanoma) was 106% (inactive), the growth (SK-MEL-2 melanoma) was 116% (inactive) and the growth (EKVX NSCLC) was 106% (inactive). For the same compound, the growth (SN12C renal) was 112% (inactive), the growth (TK-10 renal) was 101% (inactive) and the growth (ACHN renal) was 106% (inactive). For the same compound, the growth (CAKI-1 renal) was 94.4% (inactive), the growth (A498 renal) was 87.8% (inactive) and the growth (CCRF-CEM leukemia) was 93.8% (inactive). For the same compound, the growth (MOLT-4 leukemia) was 98.4% (inactive).

With CC(=O)Nc1cccc2c1CCCC2 the growth (HCT-15 colon) was 92.8% (inactive) and 96.5% (inactive), the growth (HT29 colon) was 92.8% (inactive) and 85.6% (inactive) and the growth (SNB-75 CNS) was 85.4% (inactive) and 101% (inactive). The growth (SNB-19 CNS) was 103% (inactive) and 104% (inactive), the growth (U251 CNS) was 97.7% (inactive) and 95.7% (inactive) and the growth (PC-3 prostate) was 87.8% (inactive) and 90.2% (inactive). The growth (SK-MEL-5 melanoma) was 100% (inactive), the growth (UACC-62 melanoma) was 107% (inactive) and 102% (inactive) and the growth (LOX IMVI melanoma) was 97.1% (inactive) and 93.6% (inactive). The growth (SK-MEL-2 melanoma) was 82.6% (inactive) and 75% (inactive), the growth (EKVX NSCLC) was 96.6% (inactive) and 94.7% (inactive) and the growth (SN12C renal) was 103% (inactive) and 100% (inactive). The growth (UO-31 renal) was 88.2% (inactive) and 91% (inactive), the growth (TK-10 renal) was 85.6% (inactive) and 83.7% (inactive) and the growth (ACHN renal) was 102% (inactive) and 110% (inactive). The growth (CAKI-1 renal) was 95.1% (inactive) and the growth (CCRF-CEM leukemia) was 82.6% (inactive) and 100% (inactive).

For O=c1c2ccccc2nc2n1Cc1nc3ccccc3c(=O)n1C2, the growth (HCT-15 colon) was 90.9% (inactive) and 108% (inactive), the growth (HT29 colon) was 111% (inactive) and 103% (inactive) and the growth (SNB-75 CNS) was 86.6% (inactive) and 105% (inactive). For the same compound, the growth (SNB-19 CNS) was 102% (inactive) and 91.9% (inactive), the growth (U251 CNS) was 105% (inactive) and 108% (inactive) and the growth (PC-3 prostate) was 98.6% (inactive) and 107% (inactive). The growth (SK-MEL-5 melanoma) was 95.3% (inactive) and 107% (inactive), the growth (UACC-62 melanoma) was 95.6% (inactive) and 98.9% (inactive) and the growth (LOX IMVI melanoma) was 96.1% (inactive) and 97.6% (inactive). For the same compound, the growth (SK-MEL-28 melanoma) was 97.8% (inactive) and 101% (inactive), the growth (SK-MEL-2 melanoma) was 103% (inactive) and 119% (inactive) and the growth (EKVX NSCLC) was 90.9% (inactive) and 104% (inactive). The growth (UO-31 renal) was 81.2% (inactive) and 92.6% (inactive), the growth (TK-10 renal) was 107% (inactive) and 102% (inactive) and the growth (CAKI-1 renal) was 93.5% (inactive). For the same compound, the growth (A498 renal) was 93.9% (inactive) and 103% (inactive), the growth (CCRF-CEM leukemia) was 96.2% (inactive) and 112% (inactive) and the growth (MOLT-4 leukemia) was 99.4% (inactive) and 30.7% (inactive).

O=[N+]([O-])c1ccc2nc3c4ccccc4c4ccccc4c3nc2c1 was tested, and the growth (HCT-15 colon) was 80.8% (inactive), the growth (HT29 colon) was 74.6% (inactive) and the growth (SNB-75 CNS) was 74.4% (inactive). For the same compound, the growth (SNB-19 CNS) was 89.2% (inactive), the growth (U251 CNS) was 62.3% (inactive) and the growth (PC-3 prostate) was 55.1% (inactive). For the same compound, the growth (SK-MEL-5 melanoma) was 76.8% (inactive), the growth (UACC-62 melanoma) was 86.7% (inactive) and the growth (LOX IMVI melanoma) was 30.8% (inactive). The growth (SK-MEL-28 melanoma) was 113% (inactive), the growth (SK-MEL-2 melanoma) was 97.6% (inactive) and the growth (EKVX NSCLC) was 81.8% (inactive). The growth (SN12C renal) was 81.9% (inactive), the growth (TK-10 renal) was 67.8% (inactive) and the growth (CAKI-1 renal) was 77.9% (inactive). For the same compound, the growth (A498 renal) was -39.8% (active), the growth (CCRF-CEM leukemia) was 63.1% (inactive) and the growth (MOLT-4 leukemia) was 89.7% (inactive).
